In all, about 69,000 compounds went through this assay and about 8,600 (12%) showed an effect of 50% or more. The list comes from a sample in which strong results are over-represented; it also holds similar structures and randomly drawn compounds.

The test system of this assay is Plasmodium berghei. Kind of assay: Screen against P. berghei liver stage (PbLuc), transformed with Luciferase, at 10uM. The format is functional, HepG2. Particulars: tested at 10 uM.
For the molecule `CCN(C)C(=O)NCC1(CN2CCOCC2)CCCCC1`, the INHIBITION was 5.76%.

`CN(C)S(=O)(=O)N1CCC(c2ccncn2)CC1`: the INHIBITION is given as -9.32%.

Regarding `COc1ccc(F)cc1-n1cnc(CCNC(C)=O)c1`, the INHIBITION is recorded as 35.1%.

Consider `Cc1nnsc1C(=O)N1CCCCC1c1cc2nc(C)c(C)c(O)n2n1` (centres undefined), for which the INHIBITION was determined as 19.3%.

For `COc1cc(N2CC[C@@H](OC)[C@@H]2Cc2ccccc2)ncn1`, the INHIBITION is -30%.

As for `COc1ccc(C2CCCN2Cc2cnn(C)c2)cc1` (centres undefined), the INHIBITION came to 34.5%.

`CN1CCN(Cc2cccc(NCc3ncc[nH]3)c2)CC1`: the INHIBITION was -13.9%.

Turning to `CCc1nnsc1C(=O)NCc1nnc2n1CCCCC2`, the INHIBITION is recorded as 41.4%.

`Cc1ccc(NS(=O)(=O)c2cccc(C#N)c2)c(CN(C)C)c1`: the INHIBITION amounted to -0.613%.

Regarding `NCC1[C@H]2CN(Cc3ccccc3F)C[C@@H]12` (some centres undefined), the INHIBITION was 45.7%.

For `CSc1ncccc1C(=O)NCc1ccc(N(C)C)cc1`, the INHIBITION is -25.1%.

Consider `Nc1nc2c(c(NC(=O)Nc3ccccc3)n1)CCCC2`, for which the INHIBITION came out at 32.1%.

With `CC(O)CNC(=O)CCc1nc2ncccc2[nH]1` (centres undefined), the INHIBITION turned out to be 26.6%.

As for `COCCNc1ncc(-c2cccc(OC)c2)c(-c2nccn2C)n1`, the INHIBITION was determined as 3.48%.

On to `CC(C)N(C)S(=O)(=O)c1ccc2c(c1)CCN(C(=O)c1cscn1)C2`, for which the INHIBITION is 65.2%.

As to `O=C(C1CCC1)N1C[C@@H](c2ccsc2)[C@@H]2CN(C3CCCC3)CC[C@@H]21`, the INHIBITION is listed as 5.34%.

Turning to `CSc1ccc(S(=O)(=O)NC2CNC(=O)C2)cc1` (centres undefined), the INHIBITION is 42.1%.

For the molecule `O=C(NC[C@]12COC[C@H]1CN(Cc1cccs1)C2)c1ccsc1`, the INHIBITION is 20.5%.

`Fc1cccc(-c2nnn3c2COC(CNCc2nccs2)C3)c1` (centres undefined): the INHIBITION is reported as 50.3%.

Take `COCCCNC(=O)Cn1c(-c2cccc(Cl)c2)nc(C)cc1=O`: the INHIBITION is given as 14.6%.

For the molecule `CCS(=O)(=O)N1C[C@@H](c2cc(O)nc(C)n2)[C@H](c2ccccc2F)C1`, the INHIBITION is given as 3.69%.

For `COc1cccc(C(=O)N2CCCC(C(=O)CCc3ccccc3)C2)c1` (centres undefined), the INHIBITION is listed as 65%.

Consider `CCCN1CCC(Nc2cc(-c3ccccc3)ccc2OC)CC1`, for which the INHIBITION was determined as 78.9%.

Consider `CC(C)C(=O)NC(Cc1cc(N(C)C)nc(C2CC2)n1)c1ccccc1` (centres undefined), for which the INHIBITION was 45.9%.

As to `COCCCn1ccc(NC(=O)NCc2cccc(N(C)C)c2)n1`, the INHIBITION came to 21.5%.

Regarding `CCS(=O)(=O)c1ccccc1N1CCC(NC(=O)C2CC2)CC1`, the INHIBITION came out at -9.37%.

Consider `c1cnn(CC2CCCN2Cc2ccc(-n3cccn3)cc2)c1` (centres undefined), for which the INHIBITION is 41.2%.

With `Cc1cnn(C2CCCN(C(=O)CCCn3ccnc3C)C2)c1` (centres undefined), the INHIBITION was determined as 9.54%.

As to `Cc1ccc(CNCc2cccc3cn[nH]c23)c(OC2CCOC2)c1` (centres undefined), the INHIBITION amounted to 66%.

With `CC1CCCN(Cc2ccc(C(N)=O)cc2)C1` (centres undefined), the INHIBITION is recorded as 50.5%.

For the molecule `COc1cc(OC)cc(C(=O)Nc2ncnc3c2CCC3)c1`, the INHIBITION was determined as 52.4%.

`CN(Cc1ccccc1)S(=O)(=O)N1C[C@H](C2CC2)[C@@H](N)C1`: the INHIBITION worked out at -43.1%.

For `Cc1csc(C2(NCc3nnc(-c4ccco4)o3)CCCC2)n1`, the INHIBITION is 32.9%.

As to `CC1=C(c2ccc(C(C)C)cc2)S(=O)(=O)N=C1N1CCc2ccccc21`, the INHIBITION is recorded as 49%.

With `Cc1nc(N(C)C2CCCCC2)ncc1C(C)NC(=O)c1cccnc1` (centres undefined), the INHIBITION came out at 77.5%.

For the molecule `Cc1noc([C@H]2CC[C@@H]3[C@@H](CCN3S(C)(=O)=O)O2)n1`, the INHIBITION came out at 7.12%.

As for `COCCN(Cc1ccncc1)C(=O)C1COc2ccccc2C1` (centres undefined), the INHIBITION was 45.8%.

Take `CCc1nccn1-c1cccc(C2CCCN2)n1` (centres undefined): the INHIBITION was 31.3%.

For `CNC(=O)[C@@H](c1ccccc1F)N1CCC[C@H]1C(=O)NC1CC1`, the INHIBITION is 0.734%.

For `CNC(=O)c1cn[nH]c1C1CCN(Cc2ccccc2F)C1` (centres undefined), the INHIBITION is reported as -10.5%.

For the molecule `CNC(=O)NCC1CCC2(CCN(C(=O)c3ccccn3)CC2)CO1` (centres undefined), the INHIBITION is 35.8%.

As for `CCc1ccc(Cn2nccc2NC(=O)C2CCS(=O)(=O)C2)cc1` (centres undefined), the INHIBITION is 11.8%.

For the molecule `Cc1ccc(Nc2nccc(C3CCN(C(=O)CN)C3)n2)nc1` (centres undefined), the INHIBITION is 58.1%.

On to `O=C(C1CCOCC1)N1CCO[C@H]2[C@@H](OCc3ccncc3)CC[C@@H]21`, for which the INHIBITION is 43.3%.

For `COCC(=O)N1CCC(c2nc3ccc(N4CCOCC4)cn3n2)CC1`, the INHIBITION turned out to be 45.2%.

Regarding `Cc1nc(C2CCCN(C(=O)Cn3ccccc3=O)C2)sc1C` (centres undefined), the INHIBITION amounted to 25.6%.

Regarding `CCc1noc(CN2CCC(NC(=O)c3ccc(C)s3)CC2)n1`, the INHIBITION is given as -30%.

For the molecule `COc1cccc(COCC(=O)N2CCCC(c3ccn[nH]3)C2)c1` (centres undefined), the INHIBITION was found to be 45.7%.

For the molecule `COc1cccc(CNc2cccnc2-n2cccn2)c1OC`, the INHIBITION is reported as 17.3%.

In the case of `Cc1cc(N2CCC(n3cc(CN4CCSCC4)nn3)CC2)ccn1`, the INHIBITION is reported as 30.9%.

Take `O=S(=O)(NCc1ccccc1)Nc1ccc(-n2cncn2)cc1`: the INHIBITION turned out to be 35%.

In the case of `COCCN1CCN(Cc2ccco2)Cc2ccc(C)nc21`, the INHIBITION is 23.1%.

Regarding `FC(F)(F)c1nc(NC2CCc3ncnn3C2)c2ccccc2n1` (centres undefined), the INHIBITION turned out to be 2.25%.

As for `O=C1CCN(C(=O)CCc2ccc(Cl)cc2Cl)CCN1`, the INHIBITION was 4.97%.

The values above are taken from ChEMBL document CHEMBL4513216, “Probing the Open Global Health Chemical Diversity Library for Multistage-Active Starting Points for Next-Generation Antimalarials” (ACS Infect Dis, 2020).
